What was measured:
Experiment in all cases: DAPPL (digital affinity profiling via proximity ligation, sequencing); 10 mM Tris-HCl pH 7.5, 50 mM NaCl, 1 mM DTT, 4% glycerol, room temperature, 30 min; GST-TFs on glutathione beads, 16-mer random dsDNA library, 0.1% formaldehyde crosslink after washing; high values mean tight binding
[1] = biological target: T1, FEV (Homo sapiens, UniProt Q99581 1-238); conditions: protein: recombinant; tags: N-terminal GST; dsDNA, one strand shown
T1 sequence: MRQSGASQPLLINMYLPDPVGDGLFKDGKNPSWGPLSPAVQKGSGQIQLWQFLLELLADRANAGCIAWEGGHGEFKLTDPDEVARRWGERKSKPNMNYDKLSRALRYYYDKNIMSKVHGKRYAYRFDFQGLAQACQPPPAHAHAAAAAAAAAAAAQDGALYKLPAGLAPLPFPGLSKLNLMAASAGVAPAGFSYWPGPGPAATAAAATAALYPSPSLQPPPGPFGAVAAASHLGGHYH
Outline: (§1)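 The binding signal reported is, for every hexamer, its read frequency for a factor over its read frequency for the tag-only sample. Reads came from pools of yeast-expressed, GST-fused human transcription factors on glutathione beads, barcoded with DNA and mixed with that sample, which were incubated with 200 nmole of a random double-stranded 16-mer DNA library in Tris/NaCl/DTT/glycerol buffer at room temperature for 30 min. After washing, the pools were crosslinked with 0.1% formaldehyde, proximity-ligated with BsaI/T4 ligase for 1 h at 37 °C, PCR-amplified and sequenced on an Illumina NextSeq500.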

[2] = biological target: ETV5 (Homo sapiens, UniProt P41161 1-510); conditions: protein: recombinant; tags: N-terminal GST; dsDNA, one strand shown
ETV5, sequence (P41161 whole entry): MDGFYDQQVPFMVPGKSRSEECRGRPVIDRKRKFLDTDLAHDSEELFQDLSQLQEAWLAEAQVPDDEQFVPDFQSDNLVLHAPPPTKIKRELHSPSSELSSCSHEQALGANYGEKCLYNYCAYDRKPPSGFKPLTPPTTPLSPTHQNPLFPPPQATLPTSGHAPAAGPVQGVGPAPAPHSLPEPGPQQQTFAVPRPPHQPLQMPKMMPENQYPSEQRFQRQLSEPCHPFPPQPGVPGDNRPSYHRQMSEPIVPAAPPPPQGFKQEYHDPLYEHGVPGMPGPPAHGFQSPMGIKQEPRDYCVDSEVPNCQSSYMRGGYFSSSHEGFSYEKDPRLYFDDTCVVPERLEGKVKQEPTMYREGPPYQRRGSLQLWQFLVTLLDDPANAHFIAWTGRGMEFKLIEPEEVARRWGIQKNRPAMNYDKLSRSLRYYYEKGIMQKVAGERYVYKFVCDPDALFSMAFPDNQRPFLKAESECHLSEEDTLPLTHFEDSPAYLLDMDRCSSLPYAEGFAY
Outline: as §1

[3] = biological target: HSF1 (Homo sapiens, UniProt Q00613 1-529); conditions: protein: recombinant; tags: N-terminal GST; chain copies: 3; dsDNA, one strand shown
HSF1, sequence (Q00613 whole entry): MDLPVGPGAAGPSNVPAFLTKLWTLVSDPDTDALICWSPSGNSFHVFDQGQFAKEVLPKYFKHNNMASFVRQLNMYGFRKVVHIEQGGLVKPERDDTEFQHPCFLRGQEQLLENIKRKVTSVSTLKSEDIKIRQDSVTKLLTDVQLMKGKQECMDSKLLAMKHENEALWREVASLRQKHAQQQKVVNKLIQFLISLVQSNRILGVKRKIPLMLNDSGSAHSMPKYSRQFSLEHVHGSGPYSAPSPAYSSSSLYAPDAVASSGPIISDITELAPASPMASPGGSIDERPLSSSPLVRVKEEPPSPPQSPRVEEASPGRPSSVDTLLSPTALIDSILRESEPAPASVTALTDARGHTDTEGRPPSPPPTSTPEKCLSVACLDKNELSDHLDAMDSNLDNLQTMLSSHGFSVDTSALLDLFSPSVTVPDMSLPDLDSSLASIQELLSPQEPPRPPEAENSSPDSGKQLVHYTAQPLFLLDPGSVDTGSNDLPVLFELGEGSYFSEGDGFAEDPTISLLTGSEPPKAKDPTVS
Outline: as §1

[4] = biological target: T2, SPIC (Homo sapiens, UniProt Q8N5J4 1-248); conditions: protein: recombinant; tags: N-terminal GST; dsDNA, one strand shown
T2 sequence: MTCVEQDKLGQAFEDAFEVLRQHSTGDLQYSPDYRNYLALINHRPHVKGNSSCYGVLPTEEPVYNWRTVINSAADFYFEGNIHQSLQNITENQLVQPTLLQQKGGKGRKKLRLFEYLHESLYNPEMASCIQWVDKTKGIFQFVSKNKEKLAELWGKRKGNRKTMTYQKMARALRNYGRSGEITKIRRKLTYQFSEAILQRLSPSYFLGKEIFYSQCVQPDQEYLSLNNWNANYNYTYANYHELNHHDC
Outline: as §1

[5] = biological target: ELF4 (Homo sapiens, UniProt Q99607 1-663); conditions: protein: recombinant; tags: N-terminal GST; dsDNA, one strand shown
ELF4, sequence (Q99607 whole entry): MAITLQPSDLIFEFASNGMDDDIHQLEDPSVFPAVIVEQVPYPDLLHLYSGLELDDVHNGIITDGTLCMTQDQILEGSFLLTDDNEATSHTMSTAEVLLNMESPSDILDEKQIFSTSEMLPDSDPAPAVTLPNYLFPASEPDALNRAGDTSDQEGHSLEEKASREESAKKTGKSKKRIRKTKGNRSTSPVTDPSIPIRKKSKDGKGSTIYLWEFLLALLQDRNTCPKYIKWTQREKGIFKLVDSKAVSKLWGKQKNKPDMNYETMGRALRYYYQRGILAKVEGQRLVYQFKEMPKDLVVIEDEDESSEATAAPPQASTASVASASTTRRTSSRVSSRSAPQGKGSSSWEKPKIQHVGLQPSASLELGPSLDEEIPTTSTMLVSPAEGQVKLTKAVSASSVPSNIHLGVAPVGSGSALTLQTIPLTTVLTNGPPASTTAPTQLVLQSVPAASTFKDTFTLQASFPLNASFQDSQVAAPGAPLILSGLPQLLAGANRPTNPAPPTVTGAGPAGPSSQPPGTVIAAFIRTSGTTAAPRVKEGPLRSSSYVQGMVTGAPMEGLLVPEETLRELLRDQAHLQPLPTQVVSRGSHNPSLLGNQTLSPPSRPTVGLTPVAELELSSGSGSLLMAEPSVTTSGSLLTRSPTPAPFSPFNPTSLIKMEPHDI
Outline: as §1

[6] = biological target: T3, ELK4 (Homo sapiens, UniProt P28324-2 1-405); conditions: protein: recombinant; tags: N-terminal GST; dsDNA, one strand shown
T3 sequence: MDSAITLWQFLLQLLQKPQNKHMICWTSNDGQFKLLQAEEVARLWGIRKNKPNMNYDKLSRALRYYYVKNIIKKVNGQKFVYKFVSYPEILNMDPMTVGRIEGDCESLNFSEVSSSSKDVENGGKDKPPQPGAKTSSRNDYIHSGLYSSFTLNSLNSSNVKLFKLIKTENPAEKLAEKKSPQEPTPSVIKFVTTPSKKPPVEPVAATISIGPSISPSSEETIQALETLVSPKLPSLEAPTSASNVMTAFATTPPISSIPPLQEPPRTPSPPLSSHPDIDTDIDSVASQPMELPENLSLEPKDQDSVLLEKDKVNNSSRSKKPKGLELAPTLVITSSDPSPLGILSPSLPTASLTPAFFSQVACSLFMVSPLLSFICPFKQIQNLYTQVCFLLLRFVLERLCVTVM
Outline: as §1

[7] = biological target: T4, ETV2 (Homo sapiens, UniProt O00321 1-342); conditions: protein: recombinant; tags: N-terminal GST; dsDNA, one strand shown
T4 sequence: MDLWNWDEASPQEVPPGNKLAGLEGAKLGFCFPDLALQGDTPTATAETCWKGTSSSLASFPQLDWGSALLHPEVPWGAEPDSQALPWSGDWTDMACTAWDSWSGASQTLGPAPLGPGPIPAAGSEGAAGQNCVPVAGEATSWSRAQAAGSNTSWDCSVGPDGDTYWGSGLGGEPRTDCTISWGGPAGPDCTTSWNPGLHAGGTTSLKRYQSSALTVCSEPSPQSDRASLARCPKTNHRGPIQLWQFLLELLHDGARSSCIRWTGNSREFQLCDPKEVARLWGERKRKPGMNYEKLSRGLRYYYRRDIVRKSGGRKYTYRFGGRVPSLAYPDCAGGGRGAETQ
Outline: as §1

[8] = biological target: T5, ELF3 (Homo sapiens, UniProt P78545 1-371); conditions: protein: recombinant; tags: N-terminal GST; dsDNA, one strand shown
T5 sequence: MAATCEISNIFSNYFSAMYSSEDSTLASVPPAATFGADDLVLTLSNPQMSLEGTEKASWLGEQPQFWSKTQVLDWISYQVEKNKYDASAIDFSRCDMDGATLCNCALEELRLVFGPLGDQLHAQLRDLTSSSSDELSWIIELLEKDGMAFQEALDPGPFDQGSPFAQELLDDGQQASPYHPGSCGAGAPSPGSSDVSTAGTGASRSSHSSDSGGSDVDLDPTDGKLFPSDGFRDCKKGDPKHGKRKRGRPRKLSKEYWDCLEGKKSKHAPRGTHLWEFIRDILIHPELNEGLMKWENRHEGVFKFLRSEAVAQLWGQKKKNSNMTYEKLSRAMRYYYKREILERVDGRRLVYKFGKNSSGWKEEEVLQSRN
Outline: as §1

[9] = biological target: ETV1 (Homo sapiens, UniProt P50549 1-477); conditions: protein: recombinant; tags: N-terminal GST; dsDNA, one strand shown
ETV1, sequence (P50549 whole entry): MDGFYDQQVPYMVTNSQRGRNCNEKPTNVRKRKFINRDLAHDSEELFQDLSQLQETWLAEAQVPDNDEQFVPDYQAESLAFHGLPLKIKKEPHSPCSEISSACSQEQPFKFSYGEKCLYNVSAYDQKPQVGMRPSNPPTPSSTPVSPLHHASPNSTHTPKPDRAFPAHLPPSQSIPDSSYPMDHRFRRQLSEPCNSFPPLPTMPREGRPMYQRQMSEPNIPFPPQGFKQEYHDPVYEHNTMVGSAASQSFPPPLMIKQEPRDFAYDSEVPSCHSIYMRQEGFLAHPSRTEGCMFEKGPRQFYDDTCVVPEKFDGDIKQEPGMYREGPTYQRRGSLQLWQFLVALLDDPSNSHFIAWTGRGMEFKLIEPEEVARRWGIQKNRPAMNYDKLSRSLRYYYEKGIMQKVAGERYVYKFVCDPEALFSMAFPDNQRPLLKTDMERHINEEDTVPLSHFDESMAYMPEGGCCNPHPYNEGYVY
Outline: as §1

[10] = biological target: T6, ERF (Homo sapiens, UniProt P50548 1-548); conditions: protein: recombinant; tags: N-terminal GST; dsDNA, one strand shown
T6 sequence: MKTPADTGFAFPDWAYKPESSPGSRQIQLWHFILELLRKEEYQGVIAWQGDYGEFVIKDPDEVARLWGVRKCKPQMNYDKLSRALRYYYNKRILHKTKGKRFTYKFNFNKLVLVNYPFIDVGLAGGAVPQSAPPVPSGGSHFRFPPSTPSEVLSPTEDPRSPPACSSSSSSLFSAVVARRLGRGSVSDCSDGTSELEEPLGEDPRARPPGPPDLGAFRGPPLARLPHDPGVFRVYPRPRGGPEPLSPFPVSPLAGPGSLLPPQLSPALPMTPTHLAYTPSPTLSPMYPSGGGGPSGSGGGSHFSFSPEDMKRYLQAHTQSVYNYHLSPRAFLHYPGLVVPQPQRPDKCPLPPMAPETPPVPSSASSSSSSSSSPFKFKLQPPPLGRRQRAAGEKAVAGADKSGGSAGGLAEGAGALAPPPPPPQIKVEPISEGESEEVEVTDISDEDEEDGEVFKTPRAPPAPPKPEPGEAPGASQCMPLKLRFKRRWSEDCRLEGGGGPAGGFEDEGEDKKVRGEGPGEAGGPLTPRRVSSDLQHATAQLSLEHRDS
Outline: as §1

[11] = biological target: T7, ETV3L (Homo sapiens, UniProt Q6ZN32 1-361); conditions: protein: recombinant; tags: N-terminal GST; dsDNA, one strand shown
T7 sequence: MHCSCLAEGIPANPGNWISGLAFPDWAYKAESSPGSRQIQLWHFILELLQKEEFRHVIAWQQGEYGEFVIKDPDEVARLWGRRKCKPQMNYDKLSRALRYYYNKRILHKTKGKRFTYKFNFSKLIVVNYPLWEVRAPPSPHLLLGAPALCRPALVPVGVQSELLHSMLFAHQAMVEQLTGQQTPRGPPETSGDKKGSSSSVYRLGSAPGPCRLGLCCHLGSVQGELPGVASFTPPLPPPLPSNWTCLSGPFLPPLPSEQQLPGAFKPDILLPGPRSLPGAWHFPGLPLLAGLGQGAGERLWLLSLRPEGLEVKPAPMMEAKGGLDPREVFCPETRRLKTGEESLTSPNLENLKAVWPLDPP
Outline: as §1

[12] = biological target: T8, ETS2 (Homo sapiens, UniProt P15036 1-469); conditions: protein: recombinant; tags: N-terminal GST; dsDNA, one strand shown
T8 sequence: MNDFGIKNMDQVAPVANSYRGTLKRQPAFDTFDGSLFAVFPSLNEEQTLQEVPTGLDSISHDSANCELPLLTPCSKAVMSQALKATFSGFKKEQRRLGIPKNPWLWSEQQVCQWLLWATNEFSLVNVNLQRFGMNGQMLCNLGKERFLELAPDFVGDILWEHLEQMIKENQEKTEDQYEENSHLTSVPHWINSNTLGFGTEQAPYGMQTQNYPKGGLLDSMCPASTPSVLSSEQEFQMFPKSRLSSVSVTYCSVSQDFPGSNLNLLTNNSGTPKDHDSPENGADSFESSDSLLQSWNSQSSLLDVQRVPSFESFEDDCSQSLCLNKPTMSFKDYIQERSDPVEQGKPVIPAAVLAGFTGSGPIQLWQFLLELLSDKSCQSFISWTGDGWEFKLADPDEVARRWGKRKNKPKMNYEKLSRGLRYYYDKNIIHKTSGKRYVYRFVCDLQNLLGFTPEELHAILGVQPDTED
Outline: as §1

[13] = biological target: T9, SPDEF (Homo sapiens, UniProt O95238 1-335); conditions: protein: recombinant; tags: N-terminal GST; dsDNA, one strand shown
T9 sequence: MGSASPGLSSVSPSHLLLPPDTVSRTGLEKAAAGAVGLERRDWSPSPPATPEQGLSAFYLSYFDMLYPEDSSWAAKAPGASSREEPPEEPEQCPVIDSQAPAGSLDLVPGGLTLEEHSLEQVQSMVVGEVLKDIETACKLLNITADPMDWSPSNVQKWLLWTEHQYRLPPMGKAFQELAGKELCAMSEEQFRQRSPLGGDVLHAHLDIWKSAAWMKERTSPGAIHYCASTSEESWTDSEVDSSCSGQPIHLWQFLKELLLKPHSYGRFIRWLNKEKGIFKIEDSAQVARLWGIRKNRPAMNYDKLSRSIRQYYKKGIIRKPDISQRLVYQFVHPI
Outline: as §1

[14] = biological target: T10, ETV7 (Homo sapiens, UniProt Q9Y603 1-341); conditions: protein: recombinant; tags: N-terminal GST; dsDNA, one strand shown
T10 sequence: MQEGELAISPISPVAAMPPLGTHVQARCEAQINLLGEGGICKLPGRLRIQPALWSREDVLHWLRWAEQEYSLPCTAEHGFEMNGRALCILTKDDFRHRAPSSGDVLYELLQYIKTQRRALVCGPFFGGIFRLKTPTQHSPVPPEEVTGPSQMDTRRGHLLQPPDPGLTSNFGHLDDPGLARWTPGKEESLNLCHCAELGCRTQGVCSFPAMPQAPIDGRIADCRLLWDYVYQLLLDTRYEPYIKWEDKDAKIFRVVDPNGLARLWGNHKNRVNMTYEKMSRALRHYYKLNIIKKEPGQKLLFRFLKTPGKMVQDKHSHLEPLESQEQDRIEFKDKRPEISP
Outline: as §1

[15] = biological target: T11, ELF5 (Homo sapiens, UniProt Q9UKW6-2 1-255); conditions: protein: recombinant; tags: N-terminal GST; dsDNA, one strand shown
T11 sequence: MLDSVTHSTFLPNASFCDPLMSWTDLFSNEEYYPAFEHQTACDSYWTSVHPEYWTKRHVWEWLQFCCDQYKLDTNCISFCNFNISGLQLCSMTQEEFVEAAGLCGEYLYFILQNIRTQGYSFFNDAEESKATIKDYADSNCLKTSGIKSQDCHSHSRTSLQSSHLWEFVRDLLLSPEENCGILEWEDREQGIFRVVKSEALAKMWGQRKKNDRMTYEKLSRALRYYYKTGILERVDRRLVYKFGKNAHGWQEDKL
Outline: as §1

[16] = biological target: T12, ETV3 (Homo sapiens, UniProt P41162-2 1-143); conditions: protein: recombinant; tags: N-terminal GST; dsDNA, one strand shown
T12 sequence: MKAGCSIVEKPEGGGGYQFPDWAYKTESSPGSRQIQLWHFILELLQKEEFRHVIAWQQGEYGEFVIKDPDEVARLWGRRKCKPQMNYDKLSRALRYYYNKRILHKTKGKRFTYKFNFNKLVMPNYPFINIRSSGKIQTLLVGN
Outline: as §1

[17] = biological target: ETV6 (Homo sapiens, UniProt P41212 1-452); conditions: protein: recombinant; tags: N-terminal GST; dsDNA, one strand shown
ETV6, sequence (P41212 whole entry): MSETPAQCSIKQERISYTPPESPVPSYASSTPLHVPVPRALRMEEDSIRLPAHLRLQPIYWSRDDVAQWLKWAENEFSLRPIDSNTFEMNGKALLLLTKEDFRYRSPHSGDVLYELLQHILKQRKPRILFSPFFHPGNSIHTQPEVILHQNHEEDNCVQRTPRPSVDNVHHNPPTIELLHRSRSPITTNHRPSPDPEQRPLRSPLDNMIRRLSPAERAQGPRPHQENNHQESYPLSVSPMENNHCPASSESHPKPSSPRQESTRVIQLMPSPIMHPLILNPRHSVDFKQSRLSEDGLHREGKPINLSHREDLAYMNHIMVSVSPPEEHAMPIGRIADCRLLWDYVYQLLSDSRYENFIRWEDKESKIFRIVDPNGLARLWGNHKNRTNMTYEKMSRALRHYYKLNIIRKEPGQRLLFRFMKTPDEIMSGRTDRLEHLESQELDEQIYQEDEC
Outline: as §1

Sequence | binding signal [1] | binding signal [2] | binding signal [3] | binding signal [4] | binding signal [5] | binding signal [6] | binding signal [7] | binding signal [8] | binding signal [9] | binding signal [10] | binding signal [11] | binding signal [12] | binding signal [13] | binding signal [14] | binding signal [15] | binding signal [16] | binding signal [17]
TGTACA | 1.24 fold enrichment (6-mer frequency, TF over GST control) | 1.17 fold enrichment (6-mer frequency, TF over GST control) | 1.01 fold enrichment (6-mer frequency, TF over GST control) | 1.45 fold enrichment (6-mer frequency, TF over GST control) | 1.36 fold enrichment (6-mer frequency, TF over GST control) | 1.17 fold enrichment (6-mer frequency, TF over GST control) | 1.19 fold enrichment (6-mer frequency, TF over GST control) | 1.01 fold enrichment (6-mer frequency, TF over GST control) | 1.15 fold enrichment (6-mer frequency, TF over GST control) | 1.28 fold enrichment (6-mer frequency, TF over GST control) | 1.23 fold enrichment (6-mer frequency, TF over GST control) | 1.24 fold enrichment (6-mer frequency, TF over GST control) | 1.67 fold enrichment (6-mer frequency, TF over GST control) | 1.36 fold enrichment (6-mer frequency, TF over GST control) | 1.12 fold enrichment (6-mer frequency, TF over GST control) | 1.17 fold enrichment (6-mer frequency, TF over GST control) | 1.29 fold enrichment (6-mer frequency, TF over GST control)
AACGAC | 1.16 fold enrichment (6-mer frequency, TF over GST control) | 1.14 fold enrichment (6-mer frequency, TF over GST control) | 1.01 fold enrichment (6-mer frequency, TF over GST control) | 1.04 fold enrichment (6-mer frequency, TF over GST control) | 1.18 fold enrichment (6-mer frequency, TF over GST control) | 1.03 fold enrichment (6-mer frequency, TF over GST control) | 1.04 fold enrichment (6-mer frequency, TF over GST control) | 1.02 fold enrichment (6-mer frequency, TF over GST control) | 1.15 fold enrichment (6-mer frequency, TF over GST control) | 1.14 fold enrichment (6-mer frequency, TF over GST control) | 1.15 fold enrichment (6-mer frequency, TF over GST control) | 1.19 fold enrichment (6-mer frequency, TF over GST control) | 1.16 fold enrichment (6-mer frequency, TF over GST control) | 1.07 fold enrichment (6-mer frequency, TF over GST control) | 1.18 fold enrichment (6-mer frequency, TF over GST control) | 1.11 fold enrichment (6-mer frequency, TF over GST control) | 1.19 fold enrichment (6-mer frequency, TF over GST control)
